These results are taken from PubChem BioAssay (EPA / NIEHS).

Read-out in assay [1]: TIMP metallopeptidase inhibitor 1 (TIMP1), TIMP1 (gene 7076)
Briefly: BSK_hDFCGF_TIMP1: BioMAP Diversity Plus: hDFCGF Assay for TIMP metallopeptidase inhibitor 1 (TIMP1) Biomarker Activity (AID 2283062). To be noted: primary human foreskin fibroblasts; actives raise or lower the signal. A digest of the protocol: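 Bidirectional curve fitting against DMSO baseline yielded this endpoint, based on ELISA detection of TIMP-1 in primary human foreskin fibroblasts exposed to compound for 24 h.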

Read-out in assay [2]: Monokine induced gamma interferon (MIG), CXCL9 (gene 4283)
Kind of assay: BSK_hDFCGF_MIG: BioMAP Diversity Plus: hDFCGF Assay for Monokine induced gamma interferon (MIG) Biomarker Activity (AID 2283063). To be noted: primary human foreskin fibroblasts; actives raise or lower the signal. Put shortly: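 Endpoint derived by bidirectional fitting relative to DMSO; MIG quantified via ELISA in primary human foreskin fibroblasts harvested 24 h after dosing.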

Read-out in assay [3]: Matrix Metallopeptidase 1 (MMP1), MMP1 (gene 4312)
Kind of assay: BSK_hDFCGF_MMP1: BioMAP Diversity Plus: hDFCGF Assay for Matrix Metallopeptidase 1 (MMP1) Biomarker Activity (AID 2283064). The following applies: primary human foreskin fibroblasts; actives raise or lower the signal. Put shortly:
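Primary human foreskin fibroblasts exposed to chemicals for 24 h; MMP1 measured by ELISA. Cytotoxicity tracked by SRB staining in parallel cultures; bidirectional fit relative to DMSO.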

Read-out in assay [4]: Vascular cell adhesion molecule 1 (VCAM1), VCAM1 (gene 7412)
Kind of assay: BSK_hDFCGF_VCAM1: BioMAP Diversity Plus: hDFCGF Assay for Vascular cell adhesion molecule 1 (VCAM1) Biomarker Activity (AID 2283065).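 On AC50: VCAM-1 protein level quantified by ELISA after 24 h chemical exposure.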 To be noted: primary human foreskin fibroblasts; actives raise or lower the signal. A digest of the protocol:
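Measured after 24 h chemical treatment of primary human skin fibroblasts, VCAM-1 was detected by ELISA and concentration-response analysed in both directions versus DMSO vehicle.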

Read-out in assay [5]: Plasminogen activator inhibitor-1 (PAI1), SERPINE1 (gene 5054)
Briefly: BSK_hDFCGF_PAI1: BioMAP Diversity Plus: hDFCGF Assay for Plasminogen activator inhibitor-1 (PAI1) Biomarker Activity (AID 2283066). To be noted: primary human foreskin fibroblasts; actives raise or lower the signal. Put shortly: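 PAI-1 levels, determined by ELISA, served as the endpoint in human foreskin fibroblast cultures exposed to compound for 24 h, with DMSO as baseline.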

Read-out in assay [6]: Intercellular Adhesion Molecule 1 (ICAM1), ICAM1 (gene 3383)
Briefly: BSK_KF3CT_ICAM1: BioMAP Diversity Plus: KF3CT Assay for Intercellular Adhesion Molecule 1 (ICAM1) Biomarker Activity (AID 2283067). The following applies: primary human keratinocytes with fibroblasts; actives raise or lower the signal. A digest of the protocol: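 Bidirectional curve fitting against a DMSO baseline was applied to ICAM-1 ELISA signal from primary human skin co-cultures harvested 24 h after treatment, with SRB staining of parallel wells for overt cytotoxicity.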

Read-out in assay [7]: Interferon-gamma inducible Protein 10 (IP10), CXCL10 (gene 3627)
Briefly: BSK_KF3CT_IP10: BioMAP Diversity Plus: KF3CT Assay for Interferon-gamma inducible Protein 10 (IP10) Biomarker Activity (AID 2283068). To be noted: primary human keratinocytes with fibroblasts; actives raise or lower the signal. Put shortly: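 ELISA read-out of IP-10 after 24 h chemical dosing of human skin primary co-culture (keratinocytes, foreskin fibroblasts). Gain or loss of signal relative to DMSO, bidirectional curve fit.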

Assay [8] can be described thus: BSK_KF3CT_SRB: Viability Assessment in the BioMAP Diversity Plus: KF3CT Assay (AID 2283069).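 Further: total protein by sulforhodamine B staining as a cytotoxicity measure; read 24 h after compound addition; fitted for both signal gain and loss against DMSO baseline.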 The following applies: primary human keratinocytes with fibroblasts. Put shortly:
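Human keratinocyte and foreskin fibroblast co-culture exposed to chemical for 24 h. Total protein measured in parallel cultures by 0.1% sulforhodamine B staining after 10% TCA fixation, read at 560 nm; bidirectional fit relative to DMSO.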

Read-out in assay [9]: Interleukin-1 alpha (IL1a), IL1A (gene 3552)
Briefly: BSK_KF3CT_IL1a: BioMAP Diversity Plus: KF3CT Assay for Interleukin-1 alpha (IL1a) Biomarker Activity (AID 2283070). The following applies: primary human keratinocytes with fibroblasts; actives raise or lower the signal. A digest of the protocol: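 Primary human keratinocyte plus foreskin fibroblast co-culture, dosed and measured at 24 h in 96-well plates. IL-1a level quantified by ELISA; bidirectional fit relative to DMSO.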

Read-out in assay [10]: TIMP metallopeptidase inhibitor 2 (TIMP2), TIMP2 (gene 7077)
Kind of assay: BSK_KF3CT_TIMP2: BioMAP Diversity Plus: KF3CT Assay for TIMP metallopeptidase inhibitor 2 (TIMP2) Biomarker Activity (AID 2283071). The following applies: primary human keratinocytes with fibroblasts; actives raise or lower the signal. A digest of the protocol: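 Keratinocyte–fibroblast co-culture, 24 h exposure; TIMP-2 ELISA, DMSO-normalised bidirectional fit. Parallel SRB (0.1%, TCA-fixed, 560 nm) total-protein staining gauges cytotoxicity.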

Read-out in assay [11]: C-C motif chemokine 2 (Homo sapiens) (UniProt P13500)
Kind of assay: BSK_KF3CT_MCP1: BioMAP Diversity Plus: KF3CT Assay for Monocyte Chemoattractant Protein 1 (MCP1/CCL2) Biomarker Activity (AID 2283073). The following applies: primary human keratinocytes with fibroblasts; actives raise or lower the signal. Put shortly:
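Biomarker MCP-1 is measured by ELISA in primary human keratinocytes co-cultured with foreskin fibroblasts, 24 h after chemical treatment; DMSO serves as the negative control and activity baseline.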

Read-out in assay [12]: Matrix Metallopeptidase 9 (MMP9), MMP9 (gene 4318)
Kind of assay: BSK_KF3CT_MMP9: BioMAP Diversity Plus: KF3CT Assay for Matrix Metallopeptidase 9 (MMP9) Biomarker Activity (AID 2283074).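 On AC50: MMP9 protein level quantified by ELISA in the co-culture.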 To be noted: primary human keratinocytes with fibroblasts; actives raise or lower the signal. A digest of the protocol:
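Human keratinocyte and foreskin fibroblast co-culture exposed to chemicals for 24 h; MMP9 biomarker measured by ELISA, bidirectional fitting relative to DMSO; cytotoxicity tracked by SRB total protein staining in parallel cultures.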

Read-out in assay [13]: urokinase plasminogen activator (uPA), PLAU (gene 5328)
Briefly: BSK_KF3CT_uPA: BioMAP Diversity Plus: KF3CT Assay for urokinase plasminogen activator (uPA) Biomarker Activity (AID 2283075). To be noted: primary human keratinocytes with fibroblasts; actives raise or lower the signal. A digest of the protocol:
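Primary human keratinocyte/foreskin fibroblast co-culture exposed to chemical; uPA measured by ELISA at 24 h. Bidirectional fit versus DMSO, with parallel SRB total-protein staining for cytotoxicity.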

Read-out in a further assay: CD40, CD40 (gene 958)
Briefly: BSK_LPS_CD40: BioMAP Diversity Plus: LPS Assay for CD40 Biomarker Activity (AID 2283076). To be noted: primary human HUVEC with PBMC; actives raise or lower the signal. A digest of the protocol: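 Using a multiplexed primary human co-culture (umbilical vein endothelium plus PBMC), CD40 was read by ELISA 24 h after dosing, with cytotoxicity tracked by sulforhodamine B staining of parallel cultures and activity fitted bidirectionally versus DMSO.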

Read-out in assay [14]: E-selectin (Homo sapiens) (UniProt P16581)
Kind of assay: BSK_LPS_Eselectin: BioMAP Diversity Plus: LPS Assay for Eselectin Biomarker Activity (AID 2283077). The following applies: primary human HUVEC with PBMC; actives raise or lower the signal. A digest of the protocol:
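Dose chemical onto LPS-driven HUVEC/PBMC co-culture; after 24 h, run ELISA for E-selectin; fit up- and down-going responses relative to DMSO control.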

The nature of assay [15]: BSK_LPS_SRB: Viability Assessment in the BioMAP Diversity Plus: LPS Assay (AID 2283079).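 Further: total protein by sulforhodamine B absorbance as a cytotoxicity measure; measured one day after compound addition; fitted in both directions against DMSO so loss or gain of signal counts.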 The following applies: primary human HUVEC with PBMC. Put shortly:
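Cytotoxicity endpoint in human endothelial–PBMC co-culture: 24 h exposure, then SRB (0.1%) staining, 560 nm read.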

Read-out in assay [16]: Interleukin-1 alpha (IL1a), IL1A (gene 3552)
Kind of assay: BSK_LPS_IL1a: BioMAP Diversity Plus: LPS Assay for Interleukin-1 alpha (IL1a) Biomarker Activity (AID 2283080). To be noted: primary human HUVEC with PBMC; actives raise or lower the signal. A digest of the protocol:
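Primary human HUVEC and PBMC co-culture stimulated with LPS is dosed and harvested at 24 h. Both increases and decreases in ELISA-measured IL-1a are scored relative to DMSO.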

Read-out in assay [17]: Transforming growth factor beta 1 (TGFb1), TGFB1 (gene 7040)
Kind of assay: BSK_KF3CT_TGFb1: BioMAP Diversity Plus: KF3CT Assay for Transforming growth factor beta 1 (TGFb1) Biomarker Activity (AID 2283072). The following applies: primary human keratinocytes with fibroblasts; actives raise or lower the signal. A digest of the protocol: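 Signal changes in either direction, relative to DMSO, define activity here. TGF-b1 is read by ELISA from a human keratinocyte-fibroblast co-culture 24 h post-dose.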

Read-out in assay [18]: Interleukin-8 (IL8), CXCL8 (gene 3576)
Briefly: BSK_LPS_IL8: BioMAP Diversity Plus: LPS Assay for Interleukin-8 (IL8) Biomarker Activity (AID 2283078). The following applies: primary human HUVEC with PBMC; actives raise or lower the signal. Put shortly: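 In this LPS system, chemical-treated human umbilical vein endothelium/PBMC co-cultures were harvested at 24 h for IL-8 ELISA.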

Read-out in assay [19]: Monocyte Chemoattractant Protein-1 (MCP1), CCL2 (gene 6347)
Kind of assay: BSK_LPS_MCP1: BioMAP Diversity Plus: LPS Assay for Monocyte Chemoattractant Protein-1 (MCP1) Biomarker Activity (AID 2283081).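 On AC50: secreted MCP-1 protein quantified by ELISA in culture supernatant.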 The following applies: primary human HUVEC with PBMC; actives raise or lower the signal. A digest of the protocol: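 Values derive from bidirectional fitting against DMSO of ELISA-measured MCP-1 in a human primary endothelial and mononuclear cell co-culture, 24 h after chemical addition under LPS activation.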

Active and inactive are the calls of the source. How the source made its calls: active means hit-call score of the fitted dose curve at least 0.9, where 1 is the maximum; inactive means score below 0.9.

Chain of E-selectin (Homo sapiens) (P16581 whole entry, looked up): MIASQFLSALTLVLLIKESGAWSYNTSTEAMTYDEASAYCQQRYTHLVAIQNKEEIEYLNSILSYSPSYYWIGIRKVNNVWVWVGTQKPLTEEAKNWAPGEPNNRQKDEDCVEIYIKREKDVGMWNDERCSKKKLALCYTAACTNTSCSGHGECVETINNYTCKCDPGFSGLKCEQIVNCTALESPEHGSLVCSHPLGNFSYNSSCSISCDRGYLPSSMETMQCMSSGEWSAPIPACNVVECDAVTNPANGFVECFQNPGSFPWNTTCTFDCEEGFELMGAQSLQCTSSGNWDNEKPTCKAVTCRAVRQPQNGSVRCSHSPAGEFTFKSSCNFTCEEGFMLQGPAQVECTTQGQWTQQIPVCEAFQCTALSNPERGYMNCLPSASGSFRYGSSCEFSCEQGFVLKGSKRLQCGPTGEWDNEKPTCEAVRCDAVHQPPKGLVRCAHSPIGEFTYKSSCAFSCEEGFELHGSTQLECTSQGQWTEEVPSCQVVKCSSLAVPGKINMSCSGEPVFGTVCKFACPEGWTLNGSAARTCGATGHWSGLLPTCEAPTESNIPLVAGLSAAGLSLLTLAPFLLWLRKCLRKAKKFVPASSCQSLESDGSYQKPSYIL

As a reminder, the AC50 is the concentration at which the activity in the assay is half-maximal. With `CC(C)CCCCCCc1ccc(O)cc1`, the half-maximal activity concentration (AC50) in assay [1] was 11.9 µM (active); in assay [2] it was 8.13 µM (active); in assay [3] it was 9.57 µM (active); in assay [4], 9.07 µM (active); in assay [5], 11.1 µM (active); in assay [6], 7.58 µM (active). The AC50 in [7] was 9.35 µM (active); in [8], 5.35 µM (active); in [9], 8.32 µM (active); in assay [10], 6.18 µM (active); in assay [11], 8.65 µM (active); in [12], 9.76 µM (active). Also, the AC50 in [13] is 9.65 µM (active); with CD40, CD40 (gene 958) it was 9.28 µM (active); in assay [14], 12.1 µM (active); in assay [15], 13.8 µM (active); in assay [16] it was 6.77 µM (active).

With `CCOC(=O)C(C)Oc1ccc(Oc2nc3ccc(Cl)cc3o2)cc1` (configuration not stated), the outcome in assay [1], in [2], in assay [4], in assay [5], in assay [6] and in assay [7] was inactive. In addition, the outcome in assay [8], in assay [9], in assay [10], in assay [17], in assay [11] and in assay [13] was inactive. Besides, the outcome with CD40, CD40 (gene 958) was “inactive”; in assay [14], “inactive”; in assay [18], “inactive”; in assay [15] it was “inactive”; in assay [16], “inactive”; in [19] it was “inactive”. The AC50 was 20 µM (active) in assay [3] and 9.61 µM (active) in assay [12].

For the compound `CCCOC(=O)c1ccc(C(=O)OCCC)nc1`, the outcome in assay [1], in assay [2], in [3], in assay [5], in assay [6] and in [7] was inactive. The result in assay [8], in [9], in assay [10], in assay [17], in assay [11] and in assay [12] was inactive. Besides, the outcome in assay [13] is “inactive”; in the assay with CD40, CD40 (gene 958) it was “inactive”; in assay [14] it was “inactive”; in assay [18], “inactive”; in assay [15], “inactive”; in assay [16], “inactive”. Further, the concentration at half-maximal activity (AC50) in assay [19] was 1.84 µM (active).

Regarding `O=C(c1ccc(O)cc1O)c1ccc(O)cc1O`, the result in [1], in [2], in [3], in [4], in assay [5] and in assay [6] was inactive. The outcome in [7], in [8], in assay [9], in assay [10], in [11] and in assay [12] was inactive. Besides, the outcome was “inactive” in [13]; “inactive” with CD40, CD40 (gene 958); “inactive” in [14]; “inactive” in assay [18]; “inactive” in assay [15]; “inactive” in assay [16]. In assay [19], the outcome was inactive.

Regarding `COC(=O)c1ccc(I)cc1S(=O)(=O)NC(=O)Nc1nc(C)nc(OC)n1`, the outcome in assay [1], in assay [2], in [3], in [4], in [5] and in assay [6] was inactive. For the same compound, the outcome in assay [7], in assay [8], in [9], in assay [10], in assay [17] and in [11] was inactive. Moreover, the outcome in assay [12] was “inactive”; in [13], “inactive”; with CD40, CD40 (gene 958) it was “inactive”; in assay [14] it was “inactive”; in assay [18], “inactive”; in [15], “inactive”. Besides, the result in [16] and in [19] was inactive.

With `C[C@]12C[C@H](O)[C@H]3[C@@H](CCC4=CC(=O)CC[C@@]43C)[C@@H]1CC[C@@H]2C(=O)CO`, the outcome in [1], in assay [2], in assay [5], in [6], in assay [7] and in assay [8] was inactive. Besides, the outcome in [10] is “inactive”; in [11], “inactive”; in assay [12], “inactive”; in assay [13] it was “inactive”; with CD40, CD40 (gene 958), “inactive”; in assay [14], “inactive”. The result in [18], in assay [15], in [16] and in assay [19] was inactive. The AC50 in [3] is 1.4 µM (active).
